Test results published in PubChem BioAssay AID1159580 (chemical genetic matrix, 2015).
Hit rate of the full screen: of about 5,500 compounds, about 2,000 (36%) were called active. Not shown: some 18% with an inconclusive outcome. Rule as the data show it: active = normalized growth mostly below about 0.91 (no sharp cut-off); inconclusive = no clear call, values can overlap the other calls; inactive = mostly above about 0.92. This is one part of the list.

Test: chemical genetic growth profiling, strain panel (AID 1159580);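 also: tested at 20 µM; growth read once vehicle control cultures reached saturation at 30 °C; 1 = growth at the plate median or of vehicle wells; lower values mean less growth of the strain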
Settings: growth OD
[1] = S. cerevisiae deletion strains, locus YAL013W, strain DEP1, stronger effect = lower value
[2] = S. cerevisiae deletion strains, locus YDR150W, strain NUM1, stronger effect = lower value
[3] = S. cerevisiae deletion strains, locus YGR229C, strain SMI1, stronger effect = lower value
[4] = S. cerevisiae deletion strains, locus YNL153C, strain GIM3, stronger effect = lower value
[5] = S. cerevisiae deletion strains, locus YNL322C, strain KRE1, stronger effect = lower value
[6] = S. cerevisiae deletion strains, locus YBR229C, strain ROT2, stronger effect = lower value
[7] = S. cerevisiae deletion strains, locus YDL101C, strain DUN1, stronger effect = lower value
[8] = S. cerevisiae deletion strains, locus YDL134C, strain PPH21, stronger effect = lower value
[9] = S. cerevisiae deletion strains, locus YEL061C, strain CIN8, stronger effect = lower value
[10] = S. cerevisiae deletion strains, locus YGR078C, strain PAC10, stronger effect = lower value
[11] = S. cerevisiae deletion strains, locus YHR030C, strain SLT2, stronger effect = lower value
[12] = S. cerevisiae deletion strains, locus YHR087W, strain rtc3, stronger effect = lower value
[13] = S. cerevisiae deletion strains, locus YJR043C, strain POL32, stronger effect = lower value
[14] = S. cerevisiae deletion strains, locus YJR075W, strain HOC1, stronger effect = lower value
[15] = S. cerevisiae deletion strains, locus YLR039C, strain RIC1, stronger effect = lower value
[16] = S. cerevisiae deletion strains, locus YLR058C, strain SHM2 (second series), stronger effect = lower value
[17] = S. cerevisiae deletion strains, locus YLR085C, strain ARP6, stronger effect = lower value
[18] = S. cerevisiae deletion strains, locus YLR262C, strain YPT6, stronger effect = lower value
[19] = S. cerevisiae deletion strains, locus YML094W, strain GIM5, stronger effect = lower value
[20] = S. cerevisiae deletion strains, locus YMR219W, strain ESC1, stronger effect = lower value
[21] = S. cerevisiae deletion strains, locus YMR263W, strain SAP30, stronger effect = lower value
[22] = S. cerevisiae deletion strains, locus YNL298W, strain CLA4 (second series), stronger effect = lower value
[23] = S. cerevisiae deletion strains, locus YNR030W, strain Alg12, stronger effect = lower value
[24] = S. cerevisiae deletion strains, locus YPL055C, strain LGE1, stronger effect = lower value
[25] = S. cerevisiae deletion strains, locus YPL241C, strain CIN2, stronger effect = lower value
[26] = S. cerevisiae deletion strains, locus YPR135W, strain CTF4, stronger effect = lower value
[27] = S. cerevisiae strains, strain wild type, stronger effect = lower value
[28] = S. cerevisiae deletion strains, locus YOL006C, strain TOP1, stronger effect = lower value

Measured: normalized growth

CCS(=O)(=O)Nc1cccc(C(=C2CCCCC2)c2cnc[nH]2)c1
inactive: [1] 0.982 | S. cerevisiae deletion strains, locus YAL040C, strain CLN3, stronger effect = lower value 1 | [2] 1.02 | S. cerevisiae deletion strains, locus YDR363W, strain ESC2, stronger effect = lower value 0.974 | S. cerevisiae deletion strains, locus YER002W, strain NOP16, stronger effect = lower value 1.04 | [3] 1 | [4] 1.03 | S. cerevisiae deletion strains, locus YNL175C, strain NOP13, stronger effect = lower value 1 | S. cerevisiae deletion strains, locus YNL197C, strain WHI3, stronger effect = lower value 1 | S. cerevisiae deletion strains, locus YNL224C, strain SQS1, stronger effect = lower value 1.01 | [5] 0.994 | S. cerevisiae deletion strains, locus YOR083W, strain WHI5 (second series), stronger effect = lower value 1.02

Cn1nccc1NS(=O)(=O)c1cccc(Cl)c1
inactive: [1] 1.01 | [6] 1.01 | S. cerevisiae deletion strains, locus YCL061C, strain MRC1, stronger effect = lower value 1.02 | [7] 1 | [8] 0.969 | [2] 1.04 | [9] 1.01 | [10] 1.02 | [11] 1.07 | [12] 1.01 | [13] 1.03 | [14] 1.02 | [15] 0.98 | [16] 1.04 | [17] 0.984 | [18] 1.07 | [19] 0.972 | [20] 0.998 | [21] 1.03 | S. cerevisiae deletion strains, locus YMR307W, strain GAS1, stronger effect = lower value 0.957 | [4] 1.01 | [22] 1.03 | [5] 1 | [23] 0.995 | [24] 1 | [25] 0.975 | [26] 1.08 | [27] 1.01

O=S(=O)(Nc1ccc(Oc2ccc(OC(F)(F)F)cc2)cc1)c1cccc(Cl)c1
active: [11] 0.562 | S. cerevisiae deletion strains, locus YLR113W, strain HOG1, stronger effect = lower value 0.695 | S. cerevisiae deletion strains, locus YPL256C, strain CLN2, stronger effect = lower value 0.75
inactive: S. cerevisiae deletion strains, locus YAR019C, strain CDC15, stronger effect = lower value 0.982 | S. cerevisiae deletion strains, locus YBL105C, strain PKC1, stronger effect = lower value 0.973 | S. cerevisiae deletion strains, locus YBR135W, strain CKS1, stronger effect = lower value 0.978 | S. cerevisiae deletion strains, locus YBR136W, strain MEC1, stronger effect = lower value 0.982 | S. cerevisiae deletion strains, locus YBR160W, strain CDC28, stronger effect = lower value 0.981 | S. cerevisiae deletion strains, locus YDL017W, strain CDC7, stronger effect = lower value 0.982 | S. cerevisiae deletion strains, locus YDL028C, strain MPS1, stronger effect = lower value 0.982 | [7] 0.991 | S. cerevisiae deletion strains, locus YDL108W, strain KIN28, stronger effect = lower value 0.976 | S. cerevisiae deletion strains, locus YDL132W, strain cdc53, stronger effect = lower value 0.988 | S. cerevisiae deletion strains, locus YDL214C, strain PRR2, stronger effect = lower value 0.932 | S. cerevisiae deletion strains, locus YDR052C, strain DBF4, stronger effect = lower value 0.98 | S. cerevisiae deletion strains, locus YDR054C, strain cdc34, stronger effect = lower value 0.988 | S. cerevisiae deletion strains, locus YDR226W, strain ADK1, stronger effect = lower value 0.984 | S. cerevisiae deletion strains, locus YDR477W, strain SNF1, stronger effect = lower value 0.964 | S. cerevisiae deletion strains, locus YER123W, strain YCK3, stronger effect = lower value 0.933 | S. cerevisiae deletion strains, locus YER133W, strain GLC7, stronger effect = lower value 0.933 | S. cerevisiae deletion strains, locus YFL009W, strain cdc4, stronger effect = lower value 0.979 | S. cerevisiae deletion strains, locus YFL029C, strain CAK1, stronger effect = lower value 0.985 | S. cerevisiae deletion strains, locus YFR003C, strain YPI1, stronger effect = lower value 0.977 | S. cerevisiae deletion strains, locus YFR019W, strain FAB1, stronger effect = lower value 0.891 | S. cerevisiae deletion strains, locus YFR028C, strain CDC14, stronger effect = lower value 0.985 | S. cerevisiae deletion strains, locus YGR040W, strain KSS1, stronger effect = lower value 0.949 | S. cerevisiae deletion strains, locus YGR052W, strain FMP48, stronger effect = lower value 0.958 | S. cerevisiae deletion strains, locus YGR092W, strain DBF2, stronger effect = lower value 0.937 | S. cerevisiae deletion strains, locus YHR079C, strain IRE1, stronger effect = lower value 0.837 | S. cerevisiae deletion strains, locus YHR082C, strain KSP1, stronger effect = lower value 0.978 | S. cerevisiae deletion strains, locus YHR205W, strain SCH9, stronger effect = lower value 0.955 | S. cerevisiae deletion strains, locus YIL147C, strain SLN1, stronger effect = lower value 0.982 | S. cerevisiae deletion strains, locus YJL095W, strain BCK1, stronger effect = lower value 0.948 | S. cerevisiae deletion strains, locus YJL128C, strain PBS2, stronger effect = lower value 0.936 | S. cerevisiae deletion strains, locus YJL157C, strain FAR1, stronger effect = lower value 0.946 | S. cerevisiae deletion strains, locus YJR016C, strain ILV3, stronger effect = lower value 0.991 | S. cerevisiae deletion strains, locus YJR066W, strain TOR1 (second series), stronger effect = lower value 0.92 | S. cerevisiae deletion strains, locus YJR066W, strain TOR1, stronger effect = lower value 0.975 | S. cerevisiae deletion strains, locus YKL048C, strain ELM1, stronger effect = lower value 0.945 | S. cerevisiae deletion strains, locus YKL067W, strain YNK1, stronger effect = lower value 0.934 | S. cerevisiae deletion strains, locus YKL101W, strain HSL1, stronger effect = lower value 0.916 | S. cerevisiae deletion strains, locus YKL193C, strain SDS22, stronger effect = lower value 0.984 | S. cerevisiae deletion strains, locus YKL203C, strain TOR2, stronger effect = lower value 0.995 | S. cerevisiae deletion strains, locus YLR133W, strain CKI1, stronger effect = lower value 0.941 | S. cerevisiae deletion strains, locus YLR403W, strain SFP1, stronger effect = lower value 0.954 | S. cerevisiae deletion strains, locus YML070W, strain DAK1, stronger effect = lower value 0.923 | S. cerevisiae deletion strains, locus YMR001C, strain CDC5, stronger effect = lower value 0.984 | S. cerevisiae deletion strains, locus YMR205C, strain PFK2 (second series), stronger effect = lower value 0.954 | S. cerevisiae deletion strains, locus YMR277W, strain FCP1, stronger effect = lower value 0.983 | S. cerevisiae deletion strains, locus YNL006W, strain LST8, stronger effect = lower value 0.98 | S. cerevisiae deletion strains, locus YNL020C, strain ARK1, stronger effect = lower value 0.919 | S. cerevisiae deletion strains, locus YNL161W, strain CBK1, stronger effect = lower value 0.977 | S. cerevisiae deletion strains, locus YNL183C, strain NPR1, stronger effect = lower value 0.991 | S. cerevisiae deletion strains, locus YNL207W, strain RIO2, stronger effect = lower value 0.989 | S. cerevisiae deletion strains, locus YNL222W, strain SSU72, stronger effect = lower value 0.979 | S. cerevisiae deletion strains, locus YNL307C, strain MCK1 (second series), stronger effect = lower value 0.897 | S. cerevisiae deletion strains, locus YOL078W, strain AVO1, stronger effect = lower value 0.991 | S. cerevisiae deletion strains, locus YOL136C, strain PFK27, stronger effect = lower value 0.92 | S. cerevisiae deletion strains, locus YOR061W, strain CKA2, stronger effect = lower value 0.917 | S. cerevisiae deletion strains, locus YOR119C, strain RIO1, stronger effect = lower value 1.03 | S. cerevisiae deletion strains, locus YOR231W, strain MKK1, stronger effect = lower value 0.887 | S. cerevisiae deletion strains, locus YOR329C, strain SCD5, stronger effect = lower value 0.974 | S. cerevisiae deletion strains, locus YPL031C, strain PHO85, stronger effect = lower value 0.95 | S. cerevisiae deletion strains, locus YPL153C, strain RAD53, stronger effect = lower value 0.982 | S. cerevisiae deletion strains, locus YPL204W, strain HRR25, stronger effect = lower value 0.941 | S. cerevisiae deletion strains, locus YPL209C, strain IPL1, stronger effect = lower value 0.977 | S. cerevisiae deletion strains, locus YPR025C, strain CCL1, stronger effect = lower value 0.977 | S. cerevisiae deletion strains, locus YPR106W, strain ISR1, stronger effect = lower value 0.988 | S. cerevisiae deletion strains, locus YPR111W, strain DBF20, stronger effect = lower value 0.969 | S. cerevisiae deletion strains, strain NNK1, stronger effect = lower value 0.989 | S. cerevisiae deletion strains, strain TSCII, stronger effect = lower value 0.983

Cc1cc(NS(=O)(=O)c2ccc(NS(=O)(=O)c3cc(C)c(Cl)cc3C)cc2)no1
inactive: [1] 0.991 | [6] 0.994 | [7] 1 | [8] 0.968 | [2] 1.07 | [9] 0.984 | [10] 1.01 | [11] 1.08 | [12] 0.982 | [13] 1.04 | [14] 1.01 | [15] 1 | [16] 0.979 | [17] 0.947 | [18] 1.09 | [19] 0.971 | [20] 0.99 | [21] 1.02 | S. cerevisiae deletion strains, locus YNL128W, strain TEP1, stronger effect = lower value 0.981 | [4] 1.01 | [22] 0.979 | [5] 0.99 | [23] 1.01 | [28] 0.985 | [24] 1.04 | [25] 0.985 | [26] 1.09 | [27] 0.974

Cc1cc(NS(=O)(=O)c2ccc(NS(=O)(=O)c3ccc(Cl)cc3)cc2)no1
inactive: [1] 1.03 | [6] 1.02 | [7] 1 | [2] 0.956 | [9] 1.01 | [10] 1 | [3] 1.01 | [11] 1.07 | [12] 0.999 | S. cerevisiae deletion strains, locus YJL187C, strain SWE1, stronger effect = lower value 1.01 | [13] 1.04 | [14] 1.02 | [15] 1.02 | [16] 1 | [17] 0.983 | [18] 1.07 | [19] 0.988 | [20] 1.01 | [21] 0.956 | [4] 1.02 | [22] 1.03 | [5] 1.01 | [23] 1.02 | [28] 1.06 | [24] 0.902 | [25] 0.995 | [26] 1.08
